Experiment [1] in a line: Viability qHTS for spleen associated tyrosine kinase inhibitor (SYKi) drug resistant MV4-11 cells (AID 1963824). Also: nearly all actives have a fitted effect of over 35% in size. The gist of the method:
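SYK inhibitor-resistant MV4-11 AML cells, 500 per well, added to predispensed compounds and incubated 72 hr at 37 C, 5% CO2. Viability measured by CellTiter-Glo luminescence after 10 min at room temperature.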
Background: In qHTS, concentration-response curves come from the screen itself.

Experiment [2] is described as follows: Quantitative highthroughput screen to assess conditional lethalithy of NOMO1 cells grown in RPMI1640 with untreated serum (RPMI+s) (AID 1963876). Also: nearly all actives have a fitted effect of over 35% in size.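 As to Viability: 100% = DMSO wells and 0% = empty wells without cells.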 The procedure, abridged:
(§1)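 Each medium arm—HPLM with 10% dialyzed FBS, or RPMI1640 with 5 mM glucose and 10% untreated or dialyzed FBS—was screened against an 11-point, 3-fold compound titration for 48 h at 37 °C, with CellTiter-Glo luminescence as endpoint.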

Experiment [3] can be described thus: Quantitative highthroughput screen to assess conditional lethalithy of NOMO1 cells grown in RPMI1640 with dialyzed fetal bovine serum (RPMI+ds) (AID 1963877). Also: nearly all actives have a fitted effect of over 30% in size.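 As to Viability: series mostly up to about 46 µM; 100% = DMSO control wells and 0% = empty wells.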 The gist of the method:
as §1

Experiment [4] is described as follows: Quantitative highthroughput screen to assess conditional lethalithy of NOMO1 cells grown in Human Plasma-Like Medium with dialyzed fetal bovine serum (HPLM+ds) (AID 1963878). Also: nearly all actives have a fitted effect of over 35% in size.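 As to Viability: 100% = DMSO wells and 0% = empty wells on each plate.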 The gist of the method:
as §1

A short description of experiment [5]: Quantitative highthroughput screen to assess conditional lethalithy of P12 Ichikawa cells grown in Human Plasma-Like Medium with dialyzed fetal bovine serum (HPLM+ds) (AID 1963879). Also: nearly all actives have a fitted effect of over 35% in size. As to Viability: series mostly up to about 46 µM. Particulars: Potency: viability. The gist of the method: as §1
Experiment [6] in a line: Quantitative highthroughput screen to assess conditional lethalithy of P12 Ichikawa cells grown in RPMI1640 with dialyzed fetal bovine serum (RPMI+ds) (AID 1963880). Also: nearly all actives have a fitted effect of over 35% in size.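 As to Viability: 100% = DMSO wells and 0% = empty wells on each plate.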 Particulars: Potency: P12-Ichikawa viability. The procedure, abridged:
as §1

Experiment [7] can be described thus: Quantitative highthroughput screen to assess conditional lethalithy of P12 Ichikawa cells grown in RPMI1640 with untreated serum (RPMI+s) (AID 1963881). Also: nearly all actives have a fitted effect of over 35% in size.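 As to Viability: series mostly up to about 46 µM; 100% = DMSO wells and 0% = empty wells without cells.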 Particulars: Potency: viability. The gist of the method:
as §1

The nature of experiment [8]: Quantitative highthroughput screen to assess conditional lethalithy of SEM cells grown in RPMI1640 with unreated serum (RPMI+s) (AID 1963883). Also: nearly all actives have a fitted effect of over 35% in size.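 As to Viability: 100% = DMSO wells and 0% = empty wells without cells.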 The gist of the method:
as §1

Experiment [9] is described as follows: Quantitative highthroughput screen to assess conditional lethalithy of SEM cells grown in RPMI1640 with dialyzed fetal bovine serum (RPMI+ds) (AID 1963884). Also: nearly all actives have a fitted effect of over 35% in size.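 As to Viability: series mostly up to about 46 µM; 100% = DMSO control wells and 0% = empty wells without cells.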 The procedure, abridged: as §1
Experiment [10] is described as follows: Cellular viability qHTS for adrenocortical cancer (ACC) cell line SW-13 (AID 1963989). Also: nearly all actives have a fitted effect of over 65% in size.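 As to activity (max response): cells grown in serum-free medium with ITS supplement; % is scaled to controls: 0 for no effect and ±100 for the full control effect.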 Particulars: SW-13 ACC cells viability, CellTiter-Glo, 48 h; activity (max response): stronger effect = lower value. The procedure, abridged:
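Compound titrations (up to 46 uM final, in DMSO) were applied to SW-13 cells for 48 h at 37C/5% CO2. Reading used CellTiter-Glo after 20 min at room temperature; fitted curves yielded IC50 and efficacy.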

A short description of experiment [11]: Cellular viability qHTS for adrenocortical cancer (ACC) cell line NCI-H295R (AID 1963990). Also: nearly all actives have a fitted effect of over 60% in size. The gist of the method: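 Readout: CellTiter-Glo luminescence, 20 min RT. Exposure: 48 h, 37C/5% CO2. Cells: NCI-H295R, ITS-DMEM serum-free. Range: up to 46 uM. Analysis: 4PL fit, IC50 plus efficacy.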
Experiment [12] can be described thus: Quantitative highthroughput screen to assess conditional lethalithy of SEM cells grown in Human Plasma-Like Medium with dialyzed fetal bovine serum (HPLM+ds) (AID 1963882). Also: nearly all actives have a fitted effect of over 35% in size. As to Viability: series mostly up to about 46 µM. The gist of the method:
as §1

The structures appear in SMILES notation. Where “and” joins values, the source holds several entries; their conditions need not be identical. Equal values may be shown once. Inconclusive results are not listed. Values without a mark were called inactive. Calls of active or inactive are those of the source. Calls follow the shape of the dose curve; as a rule, active = well fitted curve in the direction sought with a large enough effect; inconclusive = small, poorly fitted or top-dose-only effect, or another doubt; inactive = no such curve, though single readings can be large; an effect the other way counts as inactive or inconclusive.
Potency is read from the fitted curve at half-maximal effect.

Regarding `c1ccc2c(CCNc3ccc(Nc4ccncc4)cc3)c[nH]c2c1`, the Potency in [1] was 731 nM (active) and 590 nM (active); in experiment [2], 16.6 µM (active); in experiment [3] it was 18.7 µM (active); in experiment [4] it was 14.8 µM (active); in experiment [5] it was 23.5 µM (active); in experiment [6], 20.9 µM (active). Also, the Potency in experiment [7] was 16.6 µM (active); in experiment [8] it was 372 nM (active); in experiment [9], 833 nM (active); in experiment [10] it was 1.58 µM (active); in experiment [11] it was 3.55 µM (active).
For the compound `C/C=C(\C)C(=O)OC1C[C@@]2(COC(C)=O)O[C@H]2/C=C\[C@@]2(C)O[C@@H]2[C@H]2OC(=O)C(COC(C)=O)=C12` (stereo partly specified), the Potency in [1] is 4.47 µM (active).
On to `C=Cc1c(C)c2cc3nc(cc4[nH]c(cc5nc(cc1[nH]2)C(C)=C5CCC(=O)O)c(CCC(=O)OC)c4C)[C@@]1(C)C3=CC=C(C(=O)OC)[C@H]1C(=O)OC`, for which the Potency was 7.42 µM (active) in [1]; 14.8 µM (active) in experiment [2]; 13.2 µM (active) in experiment [3]; 14.8 µM (active) in experiment [4]; 14.8 µM (active) in experiment [7]. The Potency entry in experiment [5], in [6], in [12], in experiment [8] and in experiment [9] was “inactive” in each case.
Turning to `C[C@@]12O[C@@H](C[C@]1(O)CO)n1c3ccccc3c3c4c(c5c6ccccc6n2c5c31)CNC4=O`, the Potency was 0.0074 µM (active) in [1]; 1.32 µM (active) in experiment [2]; 1.32 µM (active) in experiment [3]; 0.833 µM (active) in experiment [4]; 0.935 µM (active) in experiment [5]; 0.833 µM (active) in experiment [6]. Moreover, the Potency in [7] was 0.662 µM (active); in experiment [12], 0.166 µM (active); in experiment [9] it was 105 nM (active); in [10], 2.82 µM (active); in experiment [11] it was 3.98 µM (active).
Consider `C=CCc1cc(OC)c(O)c(C(=O)NCCO)c1`, for which the Potency result in [1], in experiment [2], in [3], in experiment [4], in experiment [5] and in experiment [6] was “inactive” in each case. Further, the Potency result in [7], in experiment [8], in [9] and in experiment [11] was “inactive” throughout. For the same compound, the activity (max response) in [10] is -2.94%.
Consider `NCCS(=O)(=O)O`, for which the Potency entry in experiment [1], in experiment [2], in experiment [3], in experiment [4], in [5] and in experiment [6] was “inactive” throughout. The Potency entry in [7], in experiment [12], in experiment [9] and in experiment [11] was “inactive” in each case. The activity (max response) in [10] is 6.15% and -3.63%.
As to `O=C(Nc1cccc(Br)c1)c1cccc(S(=O)(=O)N2CCCCCC2)c1`, the Potency in [1] was 5.25 µM (active). The Potency result in [2], in [3], in [4] and in experiment [5] was “inactive” throughout.
As for `CC(C)C(=O)Oc1ccc(CO)cc1[C@H](CCN(C(C)C)C(C)C)c1ccccc1`, the Potency result in experiment [1], in experiment [2], in experiment [3], in [4], in experiment [5] and in [6] was “inactive” throughout. Further, the Potency result in experiment [7] is “inactive”.
As for `CC1=C(C(=O)O)N2C(=O)[C@@H](NC(=O)[C@H](N)C3=CCC=CC3)[C@H]2SC1`, the Potency result in experiment [1], in experiment [2], in experiment [3], in experiment [4], in [5] and in experiment [6] was “inactive” throughout. Further, the Potency result in experiment [7], in [12], in experiment [8], in experiment [9] and in experiment [11] was “inactive” throughout.
Take `Cc1ccccc1C(C(=O)NC1CCCCC1)N(C(=O)Cn1ccnc1C)c1cccc(F)c1` (stereo unspecified): the Potency in [1] was 9.34 µM (active). In addition, the Potency entry in [2], in experiment [3], in [4], in experiment [5], in [6] and in [7] was “inactive” throughout. Moreover, the Potency entry in experiment [12], in [8], in [9] and in experiment [11] was “inactive” throughout. In [10], the activity (max response) was -14.8%.
As to `Nc1ncnc2nc(-c3ccc(N4CCOCC4)nc3)cc(-c3cccc(Br)c3)c12`, in experiment [1], the Potency was 8.33 µM (active). The Potency result in experiment [2], in [3], in [4], in experiment [5], in experiment [6] and in experiment [7] was “inactive” in each case. Further, the Potency result in experiment [8], in experiment [9] and in experiment [11] was “inactive” each time. In experiment [10], the activity (max response) is -17.8%.
Take `CN(C)CCN1C(=O)c2cccc3cc(N)cc(c23)C1=O`: the Potency in experiment [1] was 3.72 µM (active); in experiment [2], 14.8 µM (active); in experiment [3], 18.7 µM (active); in experiment [4], 14.8 µM (active); in experiment [5] it was 18.7 µM (active); in [6], 18.7 µM (active). Moreover, the Potency was 16.6 µM (active) in [7]; 5.9 µM (active) in experiment [12]; 5260 nM (active) in experiment [8]; 9350 nM (active) in experiment [9]; 22.4 µM (active) in [10]; 22.4 µM (active) in [11].
On to `Cc1cc(NC(=O)Nc2ccc(N(C)C)cc2)c2cc(F)cc(F)c2n1`, for which the Potency in experiment [1] is 10.2 µM (active). The Potency entry in experiment [2], in experiment [3], in [4], in experiment [5], in [6] and in [7] was “inactive” throughout. In addition, the Potency result in experiment [12], in [8], in experiment [9] and in [11] was “inactive” throughout.
Consider `O=c1cc(-c2ccc(O)c(O)c2)oc2cc(O)cc(O)c12`, for which the Potency in [1] was 7.42 µM (active). Besides, the Potency entry in experiment [2], in [3], in experiment [4], in experiment [5], in experiment [6] and in [7] was “inactive” throughout. The Potency entry in experiment [8], in experiment [9] and in experiment [11] was “inactive” throughout.
Turning to `CCc1ccc(CCOc2ccc(CC3SC(=O)NC3=O)cc2)nc1` (stereo unspecified), the Potency entry in experiment [1], in experiment [2], in experiment [3], in [4], in experiment [5] and in experiment [6] was “inactive” throughout. In addition, the Potency result in [7], in [12], in experiment [8], in experiment [9] and in experiment [11] was “inactive” each time. Besides, the activity (max response) in experiment [10] was 0.771% and -12.6%.
Consider `COc1nc(C)cnc1NS(=O)(=O)c1cccnc1-c1ccc(-c2nnco2)cc1`, for which the Potency result in [1], in experiment [2], in experiment [3], in [4], in [5] and in [6] was “inactive” throughout. The Potency entry in experiment [7], in experiment [8], in [9] and in [11] was “inactive” in each case.
